# Screening data (PubChem)
# The entries come from a sample that favours hits as a whole.
# ST2 inh = inhibitors of human ST2 (IL1RL1) binding to IL-33, primary screen, biochemical, AlphaLISA; Interleukin-1 receptor-like 1 (Homo sapiens), Q01638; AlphaLISA ST2-Fc/biotin-IL-33 interaction, 1 h; inhibition, % for hits at 17 µM; 2.3% of 78,000 active; AID 1259354, 2018; in the data active means inhibition above about 30%
# Target sequence (Q01638 whole entry, looked up): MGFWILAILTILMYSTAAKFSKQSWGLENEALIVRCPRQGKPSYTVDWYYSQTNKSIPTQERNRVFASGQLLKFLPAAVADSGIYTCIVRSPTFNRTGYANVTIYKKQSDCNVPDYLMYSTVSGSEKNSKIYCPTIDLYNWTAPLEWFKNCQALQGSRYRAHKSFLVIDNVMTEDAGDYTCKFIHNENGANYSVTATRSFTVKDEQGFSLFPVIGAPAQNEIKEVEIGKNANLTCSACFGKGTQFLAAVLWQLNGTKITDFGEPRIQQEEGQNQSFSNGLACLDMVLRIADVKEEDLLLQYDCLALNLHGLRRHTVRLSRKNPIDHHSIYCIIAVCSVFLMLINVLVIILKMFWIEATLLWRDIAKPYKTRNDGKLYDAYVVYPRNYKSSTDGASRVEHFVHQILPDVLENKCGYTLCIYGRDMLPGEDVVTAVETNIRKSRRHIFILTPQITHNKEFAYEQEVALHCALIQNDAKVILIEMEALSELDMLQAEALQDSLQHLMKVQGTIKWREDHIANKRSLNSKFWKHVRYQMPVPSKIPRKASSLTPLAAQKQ
# * hit, by the source's call; i = inactive; ! = not confirmed by another sample.
SMILES,ST2 inh
COc1cc([N+](=O)[O-])ccc1NC(=O)c1cc(Cl)ccc1OC,i
O=C(Nc1ccc(Br)c2cccnc12)c1cccs1,i
CC(C)C[C@@H](N)C(=O)N1CCC(CCn2cccn2)CC1,i
COc1ccc(-c2cc(C(F)(F)F)nc(NCc3cccs3)n2)cc1,i
CCC(C)OC(=O)C1=C(C)NC(=O)NC1c1cc(Br)c(O)c(OC)c1 (centres undefined),i
CCN(CC)c1ccc(C(Nc2ccccn2)c2ccc3cccnc3c2O)cc1 (centres undefined),36.0%*
O=C(c1ccc(F)cc1)N(c1ccc(Br)cc1)C1C=CS(=O)(=O)C1 (centres undefined),i
Cc1ccc(SC(C)C(=O)NCc2cnn3ccccc23)cc1 (centres undefined),i
Cc1csc(CC(=O)c2ccc(O)c(C)c2O)n1,i
CCCCn1c(CN2CC(C)OC(C)C2)nc2c1c(=O)[nH]c(=O)n2C (centres undefined),i
O=C1C=C(c2ccccc2)C[C@H](c2cccs2)[C@H]1n1nnc([N+](=O)[O-])n1,33.0%*
O=C1CCc2nc3sc4c(c3c(=O)n2N1)CCCC4,i
CCC(C)NC(=O)C1Cc2ccccc2CN1S(C)(=O)=O (centres undefined),i
COc1ccc(C2C(C(=O)Nc3cnc4ccccc4c3)CC(=O)N2c2ccc(OC)cc2)cc1 (centres undefined),i
Cc1ccc(-n2c(SCC(=O)Nc3nccs3)nc3c(c2=O)SCC3)cc1,i
CC(=O)Nc1nc(C)c(-c2nc3ccc([N+](=O)[O-])cc3[nH]2)s1,i
Cn1c(=O)c2c(nc(Br)n2Cc2ccc(F)cc2)n(C)c1=O,i
C=CCNc1nc2ccccn2c(=O)c1/C=C1\SC(=O)N(CCC)C1=O,i
CN(CC(=O)Nc1ccc(C(=O)O)cc1)S(=O)(=O)c1ccccc1,i
Cc1nc(C(C)C)sc1C(=O)N1CCOC(CCN(C)C)C1 (centres undefined),i
Cc1ccc(C2Nc3c(ccc(C(=O)O)c3C)C3C=CCC32)cc1 (centres undefined),i
CCCCOc1ccc(C2=N/C(=C\c3ccc([N+](=O)[O-])cc3)C(=O)O2)cc1,i
O=C(COc1ccc([N+](=O)[O-])cc1)NCc1ccccc1,i
CCSc1nc2c(c(=O)[nH]1)C(c1ccc3c(c1)OCO3)C1=C(CC(C)(C)CC1=O)N2 (centres undefined),i
Cc1ccc(N2C(=O)C(N3C(=O)c4cccc([N+](=O)[O-])c4C3=O)C2c2cccs2)cc1F (centres undefined),32.0%*
SMILES,ST2 inh
COc1ccc(-c2csc(/C(C#N)=C/c3ccccc3Cl)n2)cc1,42.0%*
O=C(NC[C@H]1O[C@@H](CO)[C@@H](O)[C@H]1N1CCN(c2ccccc2)CC1)c1ccc(C(F)(F)F)cc1,i
O=C(Nc1ccc(Br)cc1)c1ccc(Cl)cc1Cl,i
COc1ccccc1CNC(=O)C1c2cc(OC)c(OC)cc2C(=O)N(C)C1c1ccccc1F (centres undefined),i
COc1ccc(OC)c(NC(=O)CN(c2ccccc2C)S(=O)(=O)c2ccc(C)cc2)c1,i
COc1ccc(-c2nc3sccn3c2Nc2ccc3c(c2)OCO3)cc1,30.0%*
O=C(Nc1ccc(N2CCC(NC(c3ccccn3)C(F)(F)F)CC2)cc1)c1cnccn1 (centres undefined),i
COc1ccc(-c2cc(C(=O)Nc3sc4c(c3C#N)CCC4)no2)cc1,i
CC(C)=Cc1oc2c(Cl)cc(Cl)cc2c1N1CCOCC1,30.0%*
Cc1ccc(NS(=O)(=O)c2ccc3[nH]c(=O)c(=O)[nH]c3c2)c(Cl)c1,37.0%*
COc1ccc2nc(NC(=O)/C=C/c3ccc([N+](=O)[O-])cc3)sc2c1,31.0%*
Clc1ccc2nc(-c3ccco3)c(Nc3ccc4c(c3)OCO4)n2c1,i
C=CCNC(=O)c1ccc(N(Cc2ccccc2Cl)S(C)(=O)=O)cc1,i
COc1ccc(-c2ncc(CN3CCCC(Nc4ccc(F)cc4)C3)cn2)cc1 (centres undefined),i
CCCOc1ccc(C(O)=C2C(=O)C(=O)N(CCN3CCOCC3)C2c2ccc(C)o2)cc1 (centres undefined),i
Cc1ccc(S(=O)(=O)N2CCc3ccccc32)cc1[N+](=O)[O-],36.0%*
Cc1cc(NS(=O)(=O)c2ccc(NC(=O)c3ccc(C(C)(C)C)cc3)cc2)no1,i
COc1ccccc1-c1nc2ccc(Br)cc2c(=O)o1,i
O=C(NC1CCCC1)c1cc(-c2cccs2)on1,i
CN1C(=O)CC(N2CCN(c3ccc(F)cc3)CC2)C1=O (centres undefined),i
COc1ccccc1C(=O)NC(Nc1ccccc1)C(Cl)(Cl)Cl (centres undefined),i
O=C(CN1C(=O)C(=O)c2ccccc21)c1ccccc1,i
Cc1ccc(S(=O)(=O)N2CCCCC2)cc1[N+](=O)[O-],i
CCCS(=O)(=O)N1CCCC(C(=O)N2CCC(C(N)=O)CC2)C1 (centres undefined),i
COc1ccc2oc(=Nc3ccc(C(F)(F)F)cc3)c(C(=O)NC(C)=O)cc2c1,i
SMILES,ST2 inh
O[C@@H]1C[C@@H](c2nc(-c3ccc4c(c3)OCO4)no2)N(Cc2ccc(Cl)cc2)C1,i
Cc1cc(C)c(S(=O)(=O)N=C2C=CC(=O)c3ccccc32)c(C)c1,39.0%*
O=C(O)CCCCCNC(=O)COc1ccc2c3c(c(=O)oc2c1)CCCC3,i
CN(CCc1ccccn1)c1ncccc1CNC(=O)c1ccc2cc[nH]c2c1,i
[N-]=C=C1C(=O)N(CCc2ccccc2)C(=O)C([n+]2ccccc2)C1c1ccc([N+](=O)[O-])cc1 (centres undefined),42.0%*
CC(C)(C)N1CC(CNc2nccc(C3CCCC3)n2)CC1=O (centres undefined),i
CC1=CC(=O)C(C(C)C)=C/C1=N\Oc1c([N+](=O)[O-])cc(Cl)cc1[N+](=O)[O-],62.0%*
O=C(CCn1c(=O)c2sccc2n(Cc2ccc(F)cc2Cl)c1=O)NCc1ccccc1,i
Cc1cnn(CCCn2ccnc2-c2cccc3nonc23)c1,i
CCOCCCNC(=O)C1(O)c2ccccc2NC(=O)N1c1c(F)cccc1F (centres undefined),i
CNc1nc2c(C)cccn2c(=O)c1C=Nc1ccccc1,33.0%*
CC(C)NS(=O)(=O)c1cc(NC2CCCCC2)cc(C(=O)NC2Cc3ccccc3C2)c1,30.0%*
Cc1ccc2c(c1)c1c3n2CCN(C(=O)c2ccccc2)C3CCC1 (centres undefined),30.0%*
CCCCN(C)c1nc(-c2ccc([N+](=O)[O-])cc2)nc2ccccc12,39.0%*
CC1=C[C@@H](CNS(=O)(=O)c2cccc(C#N)c2)[C@H](C(C)C)C[C@H]1CC(=O)Nc1ccccn1,i
COc1ccccc1N1CCN([C@H]2[C@@H]3OC[C@@H](O3)[C@@H](NCc3ccc(OC(F)(F)F)cc3)[C@@H]2O)CC1,i
OCCN1CCN(c2nc(NCc3ccco3)c3ccccc3n2)CC1,i
Cc1ccc(C)c(CSC2=NCCN2C(=O)c2ccc3c(c2)OCO3)c1,i
CCn1c(C2CCN(Cc3cc4c(cc3OC)OCO4)CC2)nn(C)c1=O,i
COc1ccc(-n2nc(C(=O)NCc3ccco3)c3c4ccccc4n(C)c3c2=O)cc1Cl,i
COc1ccc(-c2csc(/C(C#N)=C\c3ccc(F)cc3)n2)cc1OC,i
Cc1cc(NC2CCCCC2)nc(-c2ccccc2O)n1,i
COc1ccc(CN[C@H]2C[C@H]3C(=O)NC[C@@H](CCC(=O)N4CCN(c5ccccc5)CC4)N3C2)cc1,57.0%*
COc1cccc(OC)c1C(=O)Nc1ccc([N+](=O)[O-])cc1,i
COc1ccc(N2CCN(C(=O)c3cc([N+](=O)[O-])ccc3N3CCCC3)CC2)cc1,i
